Assay results: PubChem BioAssay (Tox21)
Unmarked numbers belong to inactive results. Results filed as inconclusive are left out. Where a call stands in place of a potency, no number is given. Activity calls are given as the source filed them. Unless noted, calls come from the whole dose curve.

Key:
[1] = Nuclear factor erythroid 2-related factor 2/antioxidant responsive element (Nrf2/ARE) small molecule agonists: luciferase reporter gene qHTS assay in human keratinocytes (AID 1919969); conditions: KeratinoSens HaCaT ARE-luciferase, luminescence, 24 h; series mostly up to 92.4 µM; note: nearly all actives have a fitted effect of over 35% in size; note: potency is the fitted concentration of half-maximal effect
[2] = biological target: Gonadotropin-releasing hormone receptor (Homo sapiens) (UniProt P30968); test: Human gonadotropin-releasing hormone receptor (GnRHR) small molecule agonists, calcium flux assay in GnRHR-HEK293 cells (AID 1920063); conditions: calcium flux fluorescence, agonist mode; series mostly up to 57.6 µM; note: nearly all actives have a fitted effect of over 35% in size
Chain of Gonadotropin-releasing hormone receptor (Homo sapiens) (P30968 whole entry, looked up): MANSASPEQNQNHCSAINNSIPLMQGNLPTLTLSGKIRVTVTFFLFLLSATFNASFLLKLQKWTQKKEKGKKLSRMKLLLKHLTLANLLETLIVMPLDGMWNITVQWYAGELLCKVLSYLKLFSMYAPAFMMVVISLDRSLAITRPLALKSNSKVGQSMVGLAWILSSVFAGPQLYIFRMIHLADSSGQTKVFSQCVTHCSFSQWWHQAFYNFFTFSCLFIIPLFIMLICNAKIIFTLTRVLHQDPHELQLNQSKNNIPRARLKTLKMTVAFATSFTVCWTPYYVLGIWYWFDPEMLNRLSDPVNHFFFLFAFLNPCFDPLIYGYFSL
Procedure, shortened: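 We seeded human GnRHR-expressing HEK293 cells for 18 hours, loaded them with calcium dye for an hour at 37 C, added test compounds, and recorded fluorescence intensity kinetically for three minutes.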

[3] = biological target: KiSS-1 receptor (Homo sapiens) (UniProt Q969F8); test: Human kisspeptin (KISS1R) small molecule agonists, calcium flux assay in KISS1R-HEK293 cells (AID 1920064; active = well fitted activation curve with a large enough effect in the repeat runs); conditions: KISS1R-HEK293, calcium flux fluorescence, agonist; series mostly up to 76.8 µM
Chain of KiSS-1 receptor (Homo sapiens) (Q969F8 whole entry, looked up): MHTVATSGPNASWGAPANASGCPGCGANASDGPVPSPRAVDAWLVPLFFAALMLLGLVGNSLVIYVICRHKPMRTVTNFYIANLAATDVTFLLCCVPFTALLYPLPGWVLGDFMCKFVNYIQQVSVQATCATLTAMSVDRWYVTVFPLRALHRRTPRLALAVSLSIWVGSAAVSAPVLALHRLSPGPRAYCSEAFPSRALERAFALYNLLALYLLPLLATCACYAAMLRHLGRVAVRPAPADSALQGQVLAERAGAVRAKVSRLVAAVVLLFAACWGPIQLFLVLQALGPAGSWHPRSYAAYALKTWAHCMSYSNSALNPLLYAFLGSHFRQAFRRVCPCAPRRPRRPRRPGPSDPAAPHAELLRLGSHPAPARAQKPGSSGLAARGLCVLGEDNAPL
Procedure, shortened: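 Kinetic calcium assay, 1 s sampling over 3 min at Ex/Em 480/540, in HEK293 cells engineered with human KISS1R; compounds delivered in DMSO after 1 h dye loading.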

[4] = G protein-coupled receptor (GPCR) small molecule agonists, calcium flux assay: HEK293 wild type cell line counter screen (AID 1920065); conditions: HEK293 WT calcium flux, fluorescence, agonist mode; series mostly up to 57.6 µM
Procedure, shortened: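 Calcium-sensitive dye, loaded 1 h at 37 C into cells cultured 18 h, reports compound-evoked calcium release as fluorescence (Ex/Em 480/540), measured over 3 min. Agonist mode; 15-point titrations, triplicate.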

[5] = p53 small molecule agonists, cell-based qHTS assay with human liver microsomes (AID 1963577); conditions: HCT-116 p53RE-bla with human liver microsomes, ratio, 16 h; series mostly up to 66 µM;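 note: p53 response element beta-lactamase reporter cells with liver microsomes plus NADPH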
Procedure, shortened: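 HLM-supplemented p53RE-bla reporter assay: 16 h compound exposure at 37 C, microsomes and NADPH each 0.5 mg/mL final, read by fluorescence intensity.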

[6] = p53 small molecule agonists, cell-based qHTS assay with rat liver microsomes (AID 1963578); conditions: HCT-116 p53RE-bla, beta-lactamase ratio, 16 h; series mostly up to 66 µM
Procedure, shortened: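 Quantitative HTS of the Tox21 10K library: p53RE-bla cells, rat liver microsomes plus NADPH at 0.5 mg/mL final each, 16 h at 37 C, beta-lactamase fluorescence detection.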

[7] = p53 small molecule agonists, cell-based qHTS assay with human liver microsomes: qHTS cell viability counter screen (AID 1963579); conditions: p53RE-bla HCT-116 viability, ATP luminescence, 16 h, HLM; series mostly up to 66 µM; note: nearly all actives have a fitted effect of over 45% in size
Procedure, shortened: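 Viability of p53RE-bla cells is measured as CellTiter-Glo luminescence following a 16 h, 37 C incubation with compound, liver microsomes from human donors and NADPH.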

[8] = p53 small molecule agonists, cell-based qHTS assay with rat liver microsomes: qHTS cell viability counter screen (AID 1963580); conditions: p53RE-bla HCT-116 + rat microsomes, ATP viability, 16 h; series mostly up to 66 µM; note: nearly all actives have a fitted effect of over 45% in size
Procedure, shortened: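 In HCT-116 cells carrying a p53 response element-bla reporter, compounds were metabolically activated in situ by rat liver microsomes with NADPH over 16 h. Cell ATP content then served as the cytotoxicity measure.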

[9] = p53 small molecule agonists, cell-based qHTS assay: qHTS cell viability counter screen (AID 1963581); conditions: p53RE-bla HCT-116 viability, ATP luminescence, 16 h; series mostly up to 66 µM; note: nearly all actives have a fitted effect of over 45% in size
Procedure, shortened: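 Following 5 h attachment, HCT-116 p53RE-bla cells took up compound for 16 h at 37 C; the reporter was read with B/G FRET substrate (2 h RT), and viability then via CellTiter-Glo ATP luminescence.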

[10] = p53 small molecule agonists, cell-based qHTS assay (AID 1963582; active = well fitted activation curve with a large enough effect in the signal ratio in the repeat runs, not every such curve was filed as active; the % refers to the signal ratio); conditions: HCT-116 p53RE-bla reporter, beta-lactamase FRET ratio, 16 h; series mostly up to 66 µM
Procedure, shortened: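 In this cell-based concentration-response screen, a p53 response element drives beta-lactamase; cells received DMSO-borne compounds after 5 h culture and were incubated a further 16 h before FRET substrate development.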

[11] = biological target: 5-hydroxytryptamine receptor 2A (Homo sapiens) (UniProt P28223); test: 5-hydroxytryptamine receptor 2A (HTR2A) small molecule agonists, cell-based qHTS assay (AID 1963587); conditions: HTR2A-CHO cells, calcium flux fluorescence, agonist mode; series mostly up to 76.8 µM; note: nearly all actives have a fitted effect of over 30% in size
Chain of 5-hydroxytryptamine receptor 2A (Homo sapiens) (P28223 whole entry, looked up): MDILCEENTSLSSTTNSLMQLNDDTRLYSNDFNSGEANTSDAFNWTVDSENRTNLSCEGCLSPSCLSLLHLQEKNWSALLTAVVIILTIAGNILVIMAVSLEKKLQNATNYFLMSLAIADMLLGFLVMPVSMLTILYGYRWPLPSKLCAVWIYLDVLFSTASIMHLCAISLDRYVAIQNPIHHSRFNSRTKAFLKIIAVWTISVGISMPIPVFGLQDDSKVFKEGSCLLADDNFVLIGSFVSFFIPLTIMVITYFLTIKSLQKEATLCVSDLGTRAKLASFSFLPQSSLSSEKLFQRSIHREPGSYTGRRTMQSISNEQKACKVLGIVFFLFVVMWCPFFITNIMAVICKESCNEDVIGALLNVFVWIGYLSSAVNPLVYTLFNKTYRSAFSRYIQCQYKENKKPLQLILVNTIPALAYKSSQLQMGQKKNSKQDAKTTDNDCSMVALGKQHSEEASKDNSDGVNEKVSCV
Procedure, shortened: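 HTR2A-CHO cells, plated 18 h at 37 C/5% CO2, dye-loaded 1 h at 37 C; compounds in DMSO added by pin tool (agonist mode). Intracellular calcium flux read as kinetic fluorescence on FDSS over 2 min at 1 s intervals.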

[12] = biological target: Muscarinic acetylcholine receptor M1 (Homo sapiens) (UniProt P11229); test: Cholinergic receptor muscarinic 1 (CHRM1) small molecule antagonists, cell-based qHTS assay (AID 1963588); conditions: CHRM1-CHO antagonist mode, calcium flux fluorescence; series mostly up to 61.5 µM; note: nearly all actives have a fitted effect of over 40% in size
Chain of Muscarinic acetylcholine receptor M1 (Homo sapiens) (P11229 whole entry, looked up): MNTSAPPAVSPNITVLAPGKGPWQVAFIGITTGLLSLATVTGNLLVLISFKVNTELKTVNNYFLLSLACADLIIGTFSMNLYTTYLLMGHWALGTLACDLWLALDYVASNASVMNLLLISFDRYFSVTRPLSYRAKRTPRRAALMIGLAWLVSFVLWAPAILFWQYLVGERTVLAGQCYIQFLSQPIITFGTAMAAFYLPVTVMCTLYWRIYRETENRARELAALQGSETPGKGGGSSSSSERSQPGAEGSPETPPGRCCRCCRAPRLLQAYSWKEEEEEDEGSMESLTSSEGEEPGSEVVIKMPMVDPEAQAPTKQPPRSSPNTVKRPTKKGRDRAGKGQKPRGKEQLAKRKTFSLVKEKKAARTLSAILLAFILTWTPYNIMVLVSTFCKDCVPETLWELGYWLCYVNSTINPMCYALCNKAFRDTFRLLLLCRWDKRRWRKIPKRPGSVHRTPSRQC
Procedure, shortened: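 CHRM1-CHO calcium-flux assay, antagonist mode. Cells were seeded 18 h, dye-loaded 1 h at 37 C and given compound for 5 min at RT, then acetylcholine was added at 50nM. FDSS fluorescence was read 3 min; 15 concentrations, three runs.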

[13] = cAMP Responsive Elements (CRE) small molecule agonists, cell-based qHTS assay (AID 1963590); conditions: CRE-bla HEK293T, beta-lactamase FRET ratio, 3 h; series mostly up to 92.4 µM
Procedure, shortened: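 A CRE-responsive beta-lactamase reporter in HEK 293T cells was used. Treatment ran 3 h at 37 C; detection used LiveBLAzer B/G FRET substrate for 2 h at room temperature.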

[14] = cAMP Responsive Elements (CRE) small molecule antagonists, cell-based qHTS assay (AID 1963591; active = well fitted inhibition curve with a large enough effect in the signal ratio in the repeat runs, not every such curve was filed as active; the % refers to the signal ratio); conditions: CRE-bla HEK293T, beta-lactamase FRET ratio; series mostly up to 92.4 µM
Procedure, shortened: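 HEK293T cells carrying a CRE-driven beta-lactamase reporter receive compound and NKH477 (0.25 uM final) for 3 h. Fluorescence from LiveBLAzer B/G FRET substrate is read after 2 h at room temperature.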

[15] = biological target: Beta-2 adrenergic receptor (Homo sapiens) (UniProt P07550); test: Adrenergic beta2 receptor (ADRB2) small molecule antagonists, cell-based qHTS assay (AID 1963592); conditions: CHO-ADRB2 cells, isoproterenol-stimulated cAMP HTRF ratio, 0.5 h; series mostly up to 92.4 µM; note: nearly all actives have a fitted effect of over 50% in size
Chain of Beta-2 adrenergic receptor (Homo sapiens) (P07550 whole entry, looked up): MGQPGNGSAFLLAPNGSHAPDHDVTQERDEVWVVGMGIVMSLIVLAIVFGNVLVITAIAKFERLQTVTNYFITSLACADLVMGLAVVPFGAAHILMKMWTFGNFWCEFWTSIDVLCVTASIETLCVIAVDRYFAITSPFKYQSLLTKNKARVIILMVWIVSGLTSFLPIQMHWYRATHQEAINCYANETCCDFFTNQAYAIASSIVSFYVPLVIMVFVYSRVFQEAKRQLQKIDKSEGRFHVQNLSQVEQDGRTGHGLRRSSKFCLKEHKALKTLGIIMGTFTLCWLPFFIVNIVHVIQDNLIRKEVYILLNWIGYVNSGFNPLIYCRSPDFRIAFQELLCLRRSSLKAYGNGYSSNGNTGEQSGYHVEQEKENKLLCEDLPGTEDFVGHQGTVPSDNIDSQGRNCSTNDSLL
Procedure, shortened: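 Cells (CHO, stable ADRB2 overexpression) incubated 18-20hr at 37C; compounds added from DMSO; agonist mix (1nM isoproterenol, 100uM IBMX, 25uM Ro-20-1724) added; 0.5hr RT; d2-cAMP and anti-cAMP-cryptate added; 1hr RT; 665/615 nm read.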

[16] = biological target: D(2) dopamine receptor (Homo sapiens) (UniProt P14416); test: Dopamine D2 receptor (DRD2) small molecule agonists, cell-based qHTS assay (AID 1963594); conditions: HEK293-DRD2 cAMP HTRF, agonist mode, 30 min; series mostly up to 92.4 µM; note: nearly all actives have a fitted effect of over 35% in size
Chain of D(2) dopamine receptor (Homo sapiens) (P14416 whole entry, looked up): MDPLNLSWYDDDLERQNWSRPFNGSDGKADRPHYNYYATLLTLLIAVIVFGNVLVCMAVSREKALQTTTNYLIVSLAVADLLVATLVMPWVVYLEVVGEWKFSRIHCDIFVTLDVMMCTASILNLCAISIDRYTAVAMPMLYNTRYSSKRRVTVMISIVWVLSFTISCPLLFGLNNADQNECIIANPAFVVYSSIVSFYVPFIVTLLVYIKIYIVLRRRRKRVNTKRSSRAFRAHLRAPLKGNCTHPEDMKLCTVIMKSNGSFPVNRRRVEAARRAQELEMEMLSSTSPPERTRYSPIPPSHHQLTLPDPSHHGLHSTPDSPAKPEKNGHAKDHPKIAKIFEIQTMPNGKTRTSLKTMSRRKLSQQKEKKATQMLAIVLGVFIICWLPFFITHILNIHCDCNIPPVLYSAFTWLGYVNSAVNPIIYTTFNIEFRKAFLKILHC
Procedure, shortened: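 HEK293 cells stably expressing DRD2 were cultured 24 h at 37 C, then given Ro20-1724 (0.1 mM final) and compounds for 10 min at room temperature. NKH477 (200nM) was then added for 30 min. cAMP was read by HTRF.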

[17] = biological target: D(2) dopamine receptor (Homo sapiens) (UniProt P14416); test: Dopamine D2 receptor (DRD2) small molecule antagonists, cell-based qHTS assay (AID 1963595; active = well fitted inhibition curve with a large enough effect in the signal ratio in the repeat runs, with a control signal flat; the % refers to the signal ratio); conditions: HEK293-DRD2 cAMP HTRF antagonist mode; series mostly up to 92.4 µM
Procedure, shortened: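 HEK293 cells stably expressing DRD2, preincubated with 0.1 mM Ro20-1724 and compounds 10 min, were stimulated with 200 nM NKH477 plus 12 nM quinpirole for 30 min at room temperature; cAMP measured by HTRF (665/620 nm).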

[18] = biological target: Muscarinic acetylcholine receptor M1 (Homo sapiens) (UniProt P11229); test: Cholinergic receptor muscarinic 1 (CHRM1) small molecule agonists, cell-based qHTS assay (AID 1963589); conditions: CHRM1-CHO cells, agonist mode, calcium flux fluorescence; series mostly up to 76.8 µM; note: nearly all actives have a fitted effect of over 35% in size
Procedure, shortened: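 Measures agonist-induced intracellular calcium rise. Stable human CHRM1 CHO line, 1 h dye load at 37 C, compounds from DMSO, kinetic fluorescence read.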

[19] = biological target: Beta-2 adrenergic receptor (Homo sapiens) (UniProt P07550); test: Adrenergic beta2 receptor (ADRB2) small molecule agonists, cell-based qHTS assay (AID 1963593); conditions: CHO-ADRB2 cells, cAMP HTRF, 30 min; series mostly up to 42.5 µM;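 note: CHO cells stably overexpressing human ADRB2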
Procedure, shortened: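 CHO cells stably over-expressing ADRB2 were plated overnight at 37C, then dosed with compounds plus a stimulation mix containing 100uM IBMX and 25uM Ro-20-1724 for 0.5hr at room temperature. cAMP was measured by HTRF competition, 1hr.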

[20] = biological target: 5-hydroxytryptamine receptor 2A (Homo sapiens) (UniProt P28223); test: 5-hydroxytryptamine receptor 2A (HTR2A) small molecule antagonists, cell-based qHTS assay (AID 1963586); conditions: HTR2A-CHO cells, DOI-induced calcium flux, fluorescence; series mostly up to 61.5 µM; note: nearly all actives have a fitted effect of over 45% in size
Procedure, shortened: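 Antagonist-mode intracellular calcium assay: DOI (4 nM) added after 5 min compound pre-incubation at room temperature to dye-loaded HTR2A-CHO cells. Fluorescence followed for 3 min, sampled every second.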

SMILES	Potency [1]	Potency [2]	outcome [3]	outcome [4]	Potency [5]	Potency [6]	Potency [7]	Potency [8]	Potency [9]	Potency [10]	Potency [11]	Potency [12]	Potency [13]	Potency [14]	Potency [15]	Potency [16]	Potency [17]	Potency [18]	Potency [19]	Potency [20]
c1ccc2c(CC3=NCCN3)cccc2c1	inactive	inactive	inactive	inactive	inactive	inactive	inactive	inactive	inactive	inactive	inactive	inactive	inactive	inactive	inactive	inactive	inactive			
O=c1c2ccccc2nnn1CCl	inactive	inactive	inactive	inactive	inactive	inactive	inactive	inactive	inactive	inactive	inactive	inactive		inactive	inactive		inactive	inactive	inactive	
CCCCCCc1ccc(N)cc1	27.3 µM (active)	inactive	inactive	inactive	inactive	inactive	inactive	inactive	inactive		inactive	inactive			inactive	inactive	inactive		inactive	inactive
Nc1cccc(S(=O)(=O)c2cccc(N)c2)c1	inactive	inactive	inactive	inactive	inactive	inactive	inactive	inactive			inactive	inactive	inactive		inactive	inactive	inactive	inactive	inactive	inactive
O=C1c2ccccc2C(=O)N1CO	inactive	inactive	inactive	inactive	inactive	inactive	inactive	inactive	inactive	inactive	inactive	inactive	inactive	inactive	inactive	inactive	inactive		inactive	
Cc1cc(Br)ccc1NC(=O)CCl	13.7 µM (active)	inactive	inactive	inactive	inactive	inactive	inactive	inactive			inactive	inactive			inactive	inactive	inactive	inactive	inactive	inactive
